iPSC survival up: enhancers of human iPSC single-cell survival; hiPSC single-cell survival, ATPlite luminescence; 100% = ROCK inhibitor wells, 0% = DMSO; 0.044% of 360,000 active; AID 602274; survival enhancement, % at 20 µM; in the data active = survival enhancement above about 18%;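 note: cells exposed to compounds for 16 hours before the ATP read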
TAG inh: triacylglycerol accumulation inhibition; inhibition, % at 12.5 µM; 0.66% of 230,000 active; AID 651582; H9c2 cells, Nile Red lipid (TAG) fluorescence; cells loaded with 200 µM oleic acid;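 active = pattern-corrected inhibition of lipid staining of at least 50% with the nuclear-stain viability signal not falling by more than 50%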
CRFR2-BP antag: antagonists of CRF-binding protein/CRF-R2 receptor complex | HEK293 CRF-R2/CRF-BP, CRF-induced calcium fluorescence | inhibition, % at 11.8 µM | 0.59% of 350,000 active | AID 588475;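 active = inhibition of the ligand-induced calcium signal above about 50% at the single tested concentration, limit read from the data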
Cardio protect: protects H9c2 cardiomyocytes from peroxide injury. H2O2 injury protection, ATPLite, 2 h. protection from H2O2 cell death, % at 20 µM. 0.63% of 360,000 active;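 active = compounds giving at least 50% protection of heart cells from peroxide-induced death in the single-dose screen, raw or plate-pattern-corrected value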
SKN-1 inh: inhibitors of C. elegans SKN-1; 0.49% of 360,000 active; AID 624304; inhibition, % at 21.8 µM; C. elegans VP596 Pgst-4::GFP/RFP ratio, acrylamide-induced, 24 h;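 active = interference check ratio from 0.5 to 1.5 plus GFP to RFP signal ratio inhibition reaching or exceeding a fixed threshold, cut at about 30% in these data, passing the limit was not always enough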
CRFBP-R2 agonist: CRF-BP/CRF-R2 complex agonism. activation, % at 13.2 µM. HEK293 CRF-R2/CRF-BP, calcium dye fluorescence (FLIPR); percent of saturating CRF peptide response. AID 588473. 0.46% of 350,000 active;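 active = activation of at least 50%, plus an integration ratio under a set limit after plate pattern correction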
Hits are given with their value. Sampled rows, rich in hits. Any-hit rate of the full collection: about 2.5%.

What do the screens show for `COc1ccc(/C=C/C(=O)NC2CCCCCCC2)cc1S(=O)(=O)N1CCOCC1`?
iPSC survival up: inactive; CRFR2-BP antag: inactive; Cardio protect: inactive; SKN-1 inh: inactive; CRFBP-R2 agonist: inactive

Results for COc1ccc(NC(=O)c2c(-c3ccccc3)noc2C)c(OC)c1 ?
iPSC survival up: inactive; CRFR2-BP antag: inactive; Cardio protect: inactive; SKN-1 inh: inactive; CRFBP-R2 agonist: inactive

What do the screens show for `CCN1C(=O)/C(=C/N(C)c2ccccc2)OC1=S`?
iPSC survival up: inactive; CRFR2-BP antag: inactive; Cardio protect: inactive; SKN-1 inh: 36; CRFBP-R2 agonist: inactive

How did CC(=O)Nc1cccc(-c2ccnc3c2CC(C(=O)Nc2ccc(Cl)cc2)O3)c1 (stereo unspecified) do in these assays?
iPSC survival up: inactive; TAG inh: inactive; Cardio protect: inactive; SKN-1 inh: inactive

Results for Cc1cn2c(N)c(C=C3C=C(Cl)C(=O)C(Cl)=C3)c(=O)nc2s1 ?
iPSC survival up: inactive; TAG inh: inactive; CRFR2-BP antag: inactive; Cardio protect: inactive; SKN-1 inh: inactive; CRFBP-R2 agonist: 117.5

What do the screens show for `COC(=O)c1cc(OC)c(OC)cc1NC(=O)c1ccc(C)o1`?
iPSC survival up: inactive; CRFR2-BP antag: inactive; Cardio protect: 49.9; SKN-1 inh: inactive; CRFBP-R2 agonist: inactive

Results for NC(=O)C1CCN(C(=O)c2ccc(Cl)c(NC(=O)c3cccs3)c2)CC1 ?
iPSC survival up: inactive; TAG inh: inactive; CRFR2-BP antag: inactive; Cardio protect: inactive; SKN-1 inh: inactive; CRFBP-R2 agonist: inactive

Results for CCOc1ccc(S(=O)(=O)N2CCN(C(=O)c3ccncc3)CC2)cc1 ?
iPSC survival up: inactive; TAG inh: inactive; CRFR2-BP antag: 61.6; Cardio protect: inactive; SKN-1 inh: inactive; CRFBP-R2 agonist: inactive

What do the screens show for `Cc1cc(=O)[nH]c2ccc(S(=O)(=O)NCc3ccccc3)cc12`?
iPSC survival up: inactive; TAG inh: inactive; CRFR2-BP antag: inactive; Cardio protect: inactive; SKN-1 inh: inactive; CRFBP-R2 agonist: inactive

What do the screens show for `NC(=O)c1nsc(C(=O)N(c2cccc(F)c2)C(C(=O)NC2CCCC2)c2ccc(O)cc2)c1N` (stereo unspecified)?
iPSC survival up: inactive; CRFR2-BP antag: inactive; Cardio protect: inactive; SKN-1 inh: inactive; CRFBP-R2 agonist: inactive

What do the screens show for `O=C(Nc1ccc(Cl)cn1)c1cccc(S(=O)(=O)N2CCCC2)c1`?
iPSC survival up: inactive; CRFR2-BP antag: 58; Cardio protect: inactive; SKN-1 inh: inactive; CRFBP-R2 agonist: inactive

Results for CCn1c(SCC(=O)c2ccc3c(c2)OCCO3)nnc1-c1ccco1 ?
iPSC survival up: inactive; TAG inh: inactive; CRFR2-BP antag: inactive; Cardio protect: inactive; SKN-1 inh: inactive; CRFBP-R2 agonist: inactive

Results for S=c1[nH]nc(-c2cc(-c3ccccc3)n[nH]2)n1/N=C/C(Br)=C/c1ccccc1 ?
iPSC survival up: inactive; TAG inh: 72; CRFR2-BP antag: inactive; Cardio protect: inactive; SKN-1 inh: inactive; CRFBP-R2 agonist: inactive

What do the screens show for `Cc1ccc(S(=O)(=O)N2C[C@H]3C(=O)C[C@@H](c4ccccc4C)N(S(=O)(=O)c4ccc(C)cc4)[C@H]3C[C@H]2c2ccccc2)cc1`?
iPSC survival up: inactive; Cardio protect: inactive; SKN-1 inh: inactive

How did COc1ccc(CCNC(=O)C(=O)NCC2OCCN2S(=O)(=O)c2ccc(Cl)cc2)cc1 (stereo unspecified) do in these assays?
iPSC survival up: inactive; TAG inh: inactive; CRFR2-BP antag: inactive; Cardio protect: inactive; SKN-1 inh: inactive; CRFBP-R2 agonist: inactive

What do the screens show for `Nc1ccc(O)c2c1C(=O)c1ccccc1C2=O`?
iPSC survival up: inactive; CRFR2-BP antag: inactive; Cardio protect: inactive; SKN-1 inh: inactive; CRFBP-R2 agonist: inactive

What do the screens show for `CC(=O)OCCn1c2nc(=O)[nH]c(=O)c-2nc2cc(C)c(C)cc21`?
iPSC survival up: inactive; CRFR2-BP antag: inactive; Cardio protect: inactive; SKN-1 inh: inactive; CRFBP-R2 agonist: 203.2

Results for O=C(CSc1ccc(Cl)cc1)N1CCN(c2ncc(C(F)(F)F)cc2Cl)CC1 ?
iPSC survival up: inactive; TAG inh: inactive; CRFR2-BP antag: inactive; Cardio protect: inactive; SKN-1 inh: 56; CRFBP-R2 agonist: inactive

What do the screens show for `CCN(Cc1cc(=O)[nH]c2ccccc12)C(=O)c1ccc(C)cc1`?
iPSC survival up: inactive; TAG inh: inactive; CRFR2-BP antag: inactive; Cardio protect: inactive; SKN-1 inh: inactive; CRFBP-R2 agonist: inactive

What do the screens show for `COc1ccccc1CNC(=O)C1CCN(C(=O)N(C)C)CC1`?
iPSC survival up: inactive; CRFR2-BP antag: inactive; Cardio protect: inactive; SKN-1 inh: 35; CRFBP-R2 agonist: inactive

Results for CCOC(=O)[C@]12CCC=C1N(Cc1cccc3ccccc13)C(=O)[C@H](CC(=O)NCCCOC)C2 ?
iPSC survival up: inactive; SKN-1 inh: inactive

How did CN(C)c1nc(NCc2ccccc2)nc(SCC(=O)Nc2ccccc2)n1 do in these assays?
iPSC survival up: inactive; CRFR2-BP antag: inactive; Cardio protect: inactive; SKN-1 inh: inactive; CRFBP-R2 agonist: inactive

Results for CCCNC(=O)c1ccc2c(=O)c(O)c(-c3ccc(OC)cc3)[nH]c2c1 ?
iPSC survival up: inactive; TAG inh: inactive; CRFR2-BP antag: inactive; Cardio protect: inactive; SKN-1 inh: inactive; CRFBP-R2 agonist: inactive

Results for COc1cccc(C(=O)OCC(=O)NCCC2=CCCCC2)c1 ?
iPSC survival up: inactive; TAG inh: inactive; CRFR2-BP antag: 103; Cardio protect: inactive; SKN-1 inh: inactive; CRFBP-R2 agonist: inactive

What do the screens show for `O=C1COc2ccc(-c3n[nH]c(=O)c4ccccc34)cc2N1`?
iPSC survival up: inactive; TAG inh: inactive; CRFR2-BP antag: inactive; Cardio protect: 59; SKN-1 inh: inactive; CRFBP-R2 agonist: inactive

Results for O=C(CSCc1ccccc1)Nc1cc([N+](=O)[O-])ccc1F ?
iPSC survival up: inactive; CRFR2-BP antag: 85; Cardio protect: inactive; SKN-1 inh: inactive; CRFBP-R2 agonist: inactive

How did N#Cc1c(N)n(Cc2ccccc2)c(=O)c2cc([N+](=O)[O-])ccc12 do in these assays?
iPSC survival up: inactive; CRFR2-BP antag: inactive; Cardio protect: inactive; SKN-1 inh: inactive; CRFBP-R2 agonist: inactive

Results for CCOC(=O)C1=C(C)N=c2s/c(=C\c3ccncc3)c(=O)n2C1c1ccc2c(c1)OCO2 (stereo unspecified) ?
iPSC survival up: inactive; TAG inh: inactive; CRFR2-BP antag: inactive; Cardio protect: 55.4; SKN-1 inh: inactive; CRFBP-R2 agonist: inactive

Results for COCCN1CCN(C(=O)C2CCC(=O)N(Cc3cccc(C(F)(F)F)c3)C2)CC1 (stereo unspecified) ?
iPSC survival up: inactive; TAG inh: inactive; CRFR2-BP antag: inactive; Cardio protect: inactive; SKN-1 inh: inactive; CRFBP-R2 agonist: inactive

What do the screens show for `COc1ccc(NC(C)=O)cc1CP(=O)(c1ccccc1)c1ccccc1`?
iPSC survival up: inactive; CRFR2-BP antag: inactive; Cardio protect: inactive; SKN-1 inh: inactive; CRFBP-R2 agonist: inactive

What do the screens show for `CC(C)Cn1cnc2c(SCc3ccccn3)nc(N)nc21`?
iPSC survival up: inactive; TAG inh: inactive; CRFR2-BP antag: inactive; Cardio protect: inactive; SKN-1 inh: inactive; CRFBP-R2 agonist: inactive

What do the screens show for `CC1(C)CSC(=NCc2ccccc2)N1C(=O)c1cccc([N+](=O)[O-])c1`?
iPSC survival up: inactive; CRFR2-BP antag: inactive; Cardio protect: inactive; SKN-1 inh: inactive; CRFBP-R2 agonist: 273
